Results: PubChem BioAssay

assay: HepG2 liver cancer cell viability effects, profiling panel, resazurin fluorescence, 24 h, PK04 Diversity Set (AID 1172); settings: higher = more signal; also: test concentration not given here

SMILES	z-score
COCCOC(=O)N1C(=O)[C@@]2(c3cc(C#CCCO)ccc31)[C@H](C(=O)N1CCN(c3ncccn3)CC1)[C@H]1C(=O)O[C@H](c3ccccc3)[C@H](c3ccccc3)N1[C@@H]2c1ccc(OCCO)cc1	0.739
CC[C@@H](O[Si](C#C[Si](C(C)C)(C(C)C)C(C)C)(C(C)C)C(C)C)c1cn(Cc2cccc(Cl)c2)nn1	0.318
COCCOC(=O)N1C(=O)[C@@]2(c3cc(C#CCC(C(=O)OC)C(=O)OC)ccc31)[C@H](c1ccc(O)cc1)N1[C@H](c3ccccc3)[C@H](c3ccccc3)OC(=O)[C@H]1[C@@H]2C(=O)N1CCc2cc(OC)c(OC)cc2C1	-0.347
Cc1ccc(S[C@]2(C(=O)NCCN3CCOCC3)CC(=O)N(C(C)C)[C@@H]2c2ccc(CO)cc2I)cc1	0.124
CC(C)c1ccc(NN2C(C(O)c3ccccc3)C=CC3C(=O)N(c4ccccc4)C(=O)C32)cc1 (centres undefined)	0.685
CC(C)C(=C=CC[C@H](O)c1cccc(OCCO)c1)C[C@H](O)c1ccccn1	1.91
COCCOC(=O)N1C(=O)[C@@]2(c3cc(C#CCNC(N)=O)ccc31)[C@H](c1ccc(O)cc1)N1[C@H](c3ccccc3)[C@H](c3ccccc3)OC(=O)[C@H]1[C@@H]2C(=O)N1CCc2cc(OC)c(OC)cc2C1	-0.328
[N-]=[N+]=NCc1ccccc1[C@H]1OC(c2ccc(OCCCO)cc2)=N[C@@]1(Cc1ccccc1N=[N+]=[N-])C(=O)N1CCOCC1	-0.317
C=C(CCCC)/C(=C/C[C@@H](OC(C)=O)c1cccc(OCCO)c1)c1cc(C(=O)OC)ccc1OC	0.978
